# Assays:
# Assay in all cases: PBM binding z-score (relative to random genomic background probes); higher = stronger binding; sequences stand for … in GC…GCGATTGACAGCGTAGAATGAAGG
# [1] = system: RARb homodimer (NR concentration 270 nM)
# Procedure, shortened: (§1)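 The probes on custom Agilent 4×180K protein-binding microarrays were double-stranded, with 34-nt variable regions bearing direct-repeat seeds, single-nucleotide variants, half-site ablations and random human genomic background sequences. Incubation lasted 1 h with ligand-free nuclear receptor dimers in PBS pH 7.4, 2% milk, 0.02% Triton X-100, 1 mM DTT, 0.2 mg/mL BSA and 0.4 mg/ml salmon testes DNA. Antibodies against each partner (one per run) detected bound dimers, and fluorescence scans were regression-normalized. Binding z-scores take the random background probes as reference.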
# [2] = system: RARg:RXRa (NR concentration 270 nM, RXRa partner concentration 90 nM)
# Procedure, shortened: as §1
# [3] = system: RARg homodimer (NR concentration 270 nM)
# Procedure, shortened: as §1
# [4] = system: RXRa DBDmut IVT, anti-RXR (DBD mutation: RXRa K156A/R161A, NR concentration 90 nM)
# Procedure, shortened: as §1
# [5] = system: RXRa homodimer (NR concentration 180 nM)
# Procedure, shortened: as §1
# [6] = system: THRa:RXRa (NR concentration 90 nM, RXRa partner concentration 90 nM)
# Procedure, shortened: as §1
# [7] = system: THRa homodimer (NR concentration 90 nM)
# Procedure, shortened: as §1
# [8] = system: VDR homodimer (NR concentration 270 nM)
# Procedure, shortened: as §1
Sequence,PBM binding z-score [1],PBM binding z-score [2],PBM binding z-score [3],PBM binding z-score [4],PBM binding z-score [5],PBM binding z-score [6],PBM binding z-score [7],PBM binding z-score [8]
GCTGGCAGGCCATTTGGGTCACTCAATGACGGGC,1.88,0.91,1.54,-0.405,0.855,1.86,0.617,0.646
TCTTGTAGATCAAGCAGGTTAATAAAGCCTGAGT,-0.223,-0.313,-0.28,0.435,0.2,0.0183,-0.531,0.0475
GGAACAAGGGCAAGTTGATAGCAGAGTTTGATGG,1.92,1.5,2.02,1.47,0.773,1.14,0.372,1.27
ATCTCTAGGTGAAGATAGTTCAGTGAATGCAAAT,1.19,1.16,1.27,-0.299,0.687,1.24,0.00291,0.334
CAAACTAGGTCTAGGTCAAAGTCGGTTTGTGCCA,2.76,2.15,2.3,0.796,1.83,2.9,1.64,1.1
AGTACGAGGGCACGCTGAGTTGATAGCAGAGTAG,1.41,2.07,2.38,2.3,1.2,1.92,0.295,2.17
CCTTACCGGTCACTCCAGGTTATAGCATCGGAGT,2.64,2.41,3.52,0.359,0.865,3.88,1.32,0.951
TCTCGTAGATCAAGCAGGTTAAGAAAGCCTGAGT,-0.357,-0.372,-0.369,0.598,-0.0292,0.103,-0.615,-0.12
CCTAGTTGGTCAGGAGGTTACACACCGGATATGA,1.49,1.67,1.33,0.179,1.3,1.03,0.918,0.702
ACAAACAGGTGAGTGAAGGTAACTCAGCTGGACG,0.000775,0.131,0.536,-0.35,0.457,1.5,-0.581,-0.41
GATACAGGGTCAGCCAGAGGCCAGAGTATGGAAA,3.47,6.84,4.98,1.17,4.6,3.13,0.534,0.682
AGAATGAGGTTACCAAAGATCAGGAAAACGCTTG,0.544,2.13,1.58,1.15,2.56,2.88,0.443,0.0267
ATACCAAGGTGATCGTGGGGTCGTTGATACTAAC,1.69,2.14,0.593,0.817,2.34,3.15,1.93,2.92
AGAATGAGGTTATACGTAGATCAGGGATGAAAGT,1.04,1.74,1.27,1.92,2.47,2.23,0.607,0.865
CAAACTAGGTCACAGAGGCCAAAGTCCGTGCGTA,3.73,4.88,5.37,2.45,3.63,3.66,1.54,2.62
GCTATTAGTTGAAAGGGCAACCGTATGATTCTCG,2.21,1.41,1.14,1.01,1.43,0.799,-0.237,0.306
TCGCGGAGGACACGAAGGTCAGAGCTTTCCAGAG,3.67,3.06,3.52,0.372,1.64,2.62,0.443,1.19
CGTCTAAGGTCAGAGAGGTCAGTGAATGCCGAGT,5.36,6.8,7.77,3.83,6.37,4.66,3.81,5.7
CGAGCTAGGTCAAGGACAGTGAATCTCCGCACGC,2.95,3.8,4.67,1.27,2.28,3.02,1.62,-0.0669
TCATATAGATAAAAGGTGAAAGTCGGTGTGGTAA,1.53,1.23,0.872,2.07,2.41,1.24,0.0496,0.309
GTACTAAGGTGAATAGGTCGTTGATGAGTAGGCG,2.3,3.3,1.84,0.451,2.22,3.11,1.66,0.722
TCTTGTAGATCAAAGGTAAAGAAAGCCGAAGCCT,-0.121,0.243,-0.165,0.56,0.881,0.386,-0.548,-0.117
CCTAGTTGGTCAGGAGGTCACACGCCGGATATGA,4.02,4.96,4.34,0.884,4.77,3.41,2.31,2.95
TTACCAAGGTGAGCAGAGGTCGTTGATCCAACTC,2.31,1.68,1.26,-0.0246,2.03,3.54,0.587,1.28
TCTAGCAGGCCAGAGGGTCACTCACGAGGTACGG,2.69,2.68,2.14,0.0334,2.44,1.61,0.0798,0.852
ATCTCTAGGTAACAAGTTTAGTGAAAGAGAGGAC,0.455,0.384,0.772,0.0199,0.165,0.929,0.836,0.684
GGAACGAGGGCCTTCGAGTTGATAGCATGGCGAT,-1.03,-0.45,-0.368,0.207,-0.125,0.262,-1.24,-0.335
AGAACGAGTGCAATGAGTTGATAGCACGGGTGGC,-0.553,0.1,-0.109,2.82,0.283,-0.264,-1.03,4.06

# Source: the supplement of paper PMC6555819
